# Measured values taken from PubChem BioAssay (NCI).
# About 83,000 compounds went through this panel and 20% of them were active in at least one assay; those are over-represented in the sample as a whole.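 How to read the values: 0–100, growth inhibition (40 = 60% inhibited); 0, no net growth; -100 to 0, cell death (-40 = 40% of starting cells died; -100 = all dead).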 Calls of active or inactive are those of the source. The calls were made as follows: active = growth percent below 10; inactive = the rest.
# Tested on: HL-60(TB) leukemia
# Test: NCI-60 one-dose screen, 48 h (100 = growth as untreated, 0 = no growth, -100 = all killed)
# Conditions: 10 µM unless noted
row,Structure (SMILES),growth
1,O=C1c2ccccc2C(=O)c2c1ccc1[nH]c(-c3cccs3)nc21,93.6% (inactive)
2,COc1cc(/C=C(/c2ccccc2)[N+](=O)[O-])c(OC)c2c1OCO2,-23% (active)
3,CCOC(=O)C1=C(C)NC(=O)NC1c1c(Cl)n(CCCl)c2ccccc12 (stereo not given),117% (inactive)
4,COc1ccccc1[C@H]1c2[nH]c3ccccc3c2C[C@H]2C(=O)N(CCCCCCC(=O)NO)CC(=O)N12,1.91% (active)
5,CC(=O)OCC1OC(OC2=C(CC=C(Cl)Cl)C(=O)c3ccccc3C2=O)C(OC(C)=O)C(OC(C)=O)C1OC(C)=O (stereo not given),0.376% (active)
6,Nc1ccc(C(OC(=O)c2cc3ccccc3c(Cc3c(O)c(C(=O)OC(c4ccc(N)cc4)(c4ccc(N)cc4)c4ccc(N)cc4)cc4ccccc34)c2O)(c2ccc(N)cc2)c2ccc(N)cc2)cc1,4.23% (active)
7,COc1cc2c(cc1OC)C(Sc1ccc(SC)cc1)c1c(nc(N)c(C#N)c1N)O2 (stereo not given),-52.9% (active)
8,Cc1ccc2nc(-c3c(CCCO)noc3N)[nH]c(=O)c2c1,89.8% (inactive)
9,CN1CCN(c2ccc(OC(F)(F)F)c(Nc3ncc4c(n3)-c3c(c(C(N)=O)nn3CCO)CC4)c2)CC1,-20.5% (active)
10,COC(=O)[C@@H](NC(=O)[C@@H](OC)[C@@H]1Cc2cc3cc(OC4CC(OC5CC(O)C(O)C(C)O5)C(O)C(C)O4)c(C)c(O)c3c(O)c2C(=O)[C@H]1OC1CC(OC2CC(OC3CC(C)(O)C(O)C(C)O3)C(O)C(C)O2)C(O)C(C)O1)C(C)C (stereo not given in full),52.4% (inactive)
11,COC(=O)/C=C1/SC(=Nc2ccc(F)cc2)N(CCc2c[nH]c3ccc(O)cc23)C1=O,-8.07% (active)
12,CC[C@@H](C)[C@H](NC(=O)Cn1cc(CNC(=O)[C@@H](NC(=O)OCc2ccccc2)C(C)C)nn1)C(=O)O,113% (inactive)
13,COc1cc(NCCN(CC(C)C)CC(C)C)c2ncc(C)cc2c1,88.2% (inactive)
14,CCCNCC(=O)Nc1ccc(C(=O)OC(C)(C)CC)cc1,89.8% (inactive)
15,C=C(CBr)[C@@H]1CC[C@]2(C(=O)O)CC[C@]3(C)[C@H](CC[C@@H]4[C@@]5(C)CCC(=O)C(C)(C)[C@@H]5CC[C@]43C)[C@@H]12,71.7% (inactive)
16,CCCCc1nc(Cl)c(C2CC(c3ccc(S(N)(=O)=O)cc3)=NN2c2cc(Cl)cc(Cl)c2)[nH]1 (stereo not given),9.72% (active)
17,CC(C)(C)c1cc(C=Nc2cccc(C(F)(F)F)c2)c(O)c(C(C)(C)C)c1,90.1% (inactive)
18,CCn1c(-c2nonc2Nc2ccc(OC)cc2)nc2ccccc21,128% (inactive)

row,Structure (SMILES),growth
1,COc1ccc(C(c2ccc(OCCN(C)C)cc2)c2cc3ccccc3c3ccccc23)cc1 (stereo not given),3.59% (active)
2,CCCCOS(=O)(=O)c1ccccc1,111% (inactive)
3,Nc1c(C(=O)Nc2ccccc2)sc2nc3c(cc12)CN(Cc1ccccc1)CC3,83% (inactive)
4,Nc1nc(=S)ss1,87.8% (inactive)
5,C=CCOC(=O)Nc1cccn([C@H](Cc2ccccc2)C(=O)NCCC(C)C)c1=O,95.1% (inactive)
6,COc1cccc(/C=C/c2c(C(=O)O)cccc2[N+](=O)[O-])c1OC,97.4% (inactive)
7,Cc1nc2cc(-c3nn(C(C)C)c4ncnc(N)c34)ccc2o1,5.12% (active)
8,C/C(=N\N1CC(=O)NC1=O)c1ccc([N+](=O)[O-])o1,62.7% (inactive)
9,O=C1/C(=C/c2ccc(-c3cccc(C(F)(F)F)c3)o2)SC(=S)N1CCc1ccc(O)cc1,35.7% (inactive)
10,O=C1Nc2ccccc2/C1=N/N=C/c1ccc(OC2OC(CO)C(O)C(O)C2O)cc1 (stereo not given),101% (inactive)
11,O=C(C[P+](c1ccccc1)(c1ccccc1)c1ccccc1)c1ccccc1,93.1% (inactive)
12,COc1cc(C2CC(c3ccc(Cl)cc3)=NN2C(C)=O)ccc1Oc1nc2c(c(=O)n(C)c(=O)n2C)n1C (stereo not given),94.2% (inactive)
13,N#C/C(C(=O)c1ccccc1)=C1/C(=O)Nc2ccccc21,106% (inactive)
14,COc1ccc2oc3c(ccc[n+]3C)c(=O)c2c1,109% (inactive)
15,N#Cc1c2ncccc2c2nnc3cc(Cl)c(Cl)cc3n12,80.4% (inactive)
16,O=C1Nc2ccc(Br)cc2C12Oc1ccccc1C1CC(c3ccc(F)cc3)=NN12 (stereo not given),92.9% (inactive)
17,COc1ccc(-c2cc(-c3cccnc3)nc3sc4c(N)c(C(C)=O)c(-c5ccccc5)nc4c23)cc1OC,78% (inactive)
